# Reference: PubChem BioAssay (EPA / NIEHS)
# Several values for one entry are separate records, joined by “and”; a condition that tells them apart may be missing. Equal values may be shown once. Inconclusive results are not listed. Activity calls are given as the source filed them. Rule for the calls, unless noted: active = hit-call score of the fitted dose curve at least 0.9, where 1 is the maximum; inconclusive = response in the unintended direction; inactive = score below 0.9.
# Legend:
# [1] = CCTE_Deisenroth_5AR_NBTE_donor: CCTE's 5alpha-reductase NanoBRET Target Engagement Assay […], Deisenroth Lab (AID 2284319; active = hit-call score of the fitted dose curve at least 0.9, where 1 is the maximum; inactive = score below 0.9); settings: actives raise or lower the signal
# Procedure, shortened: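 Donor NanoLuc luminescence at 460-20 nm is the read-out, serving artifact detection. Transiently expressed SRD5A2-NanoLuc in HEK293T; 5 h total chemical exposure, testosterone tracer added for the final 2 h; fitting bidirectional relative to DMSO baseline.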
# [2] = CCTE_Mundy_HCI_iCellGluta_NOG_NeuriteLength: CCTE's Neurite Outgrowth Assay in iCellGluta cells for Neurite Length, Mundy Lab (AID 2284318)
# Procedure, shortened: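 Automated high-content imaging of betaIII-tubulin (Alexa Fluor-488) and Hoechst-stained cells gave neurite length, normalized to the DMSO baseline.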
# IYD (gene 389434) = experiment: CCTE_GLTED_hIYD: CCTE's human Iodotyrosine Deiodinase (xIYD) Inhibition Assay, Great Lakes Toxicology and Ecology Division (GLTED) Lab (AID 2284317);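 note: cell-free human IYD enzyme made in baculovirus insect cells; iodide freed from monoiodotyrosine measured by cerium arsenite color change at 420 nm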
# Procedure, shortened: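 First, recombinant human IYD (baculovirus-insect cells), MIT and chemical incubated 3 h. Next, iodide isolated on Dowex. Finally, Sandell-Kolthoff rate read at 420 nm, with platewise normalization to MNT and solvent controls.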
# [3] = IUF_NPC2-5_cytotoxicity_72hr: Cytotoxicity Assessment at 72 hours in the Leibniz Research Institute for Environmental Medicine (IUF) Neural Progenitor Cell Migration and Differentiation Assay for Cytotoxicity (NPC2-5) (AID 2284306);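 note: LDH release into supernatant measured by resorufin fluorescence marking membrane damage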
# Procedure, shortened: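 Human fetal primary neural progenitor spheres (0.3 mm) plated on poly-D-lysine/laminin in N2 differentiation medium, exposed from day 0 at 37C. LDH-dependent resazurin-to-resorufin fluorescence in supernatant at 72 h; 7 concentrations, DMSO at most 0.1%.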
# [4] = IUF_NPC2-5_cytotoxicity_120hr: Cytotoxicity Assessment at 120 hours in the Leibniz Research Institute for Environmental Medicine (IUF) Neural Progenitor Cell Migration and Differentiation Assay (NPC2-5) (AID 2284307)
# Procedure, shortened: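 Human fetal neural progenitor spheres (0.3 mm, GW 16-19 cortex) were plated on poly-D-lysine/laminin in N2 differentiation medium and exposed for 120 h, with half-medium refresh at day 3. LDH release into supernatant was read by resorufin fluorescence.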
# [5] = IUF_NPC2-5_cell_number_120hr: Cell Number Assessment at 120 hours in the Leibniz Research Institute for Environmental Medicine (IUF) Neural Progenitor Cell Migration and Differentiation Assay (NPC2-5) (AID 2284308; active = hit-call score of the fitted dose curve at least 0.9, where 1 is the maximum; inactive = score below 0.9;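 note: count of Hoechst-stained nuclei in migration zone around plated human neural progenitor spheres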)
# Procedure, shortened: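 Primary human fetal neural progenitor spheres (GW 16-19, 0.3 mm) plated on poly-D-lysine/laminin in N2 differentiation medium, exposed from day 0 for 120 h with half-medium refresh at day 3; Hoechst-positive nuclei counted in migration area versus DMSO control.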
# [6] = IUF_NPC2-5_viability_120hr: Viability Assessment at 120 hours in the Leibniz Research Institute for Environmental Medicine (IUF) Neural Progenitor Cell Migration and Differentiation Assay (NPC2-5) (AID 2284312; active = hit-call score of the fitted dose curve at least 0.9, where 1 is the maximum; inactive = score below 0.9)
# Procedure, shortened: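 Human fetal neural progenitor spheres (0.3 mm) plated on poly-D-lysine/laminin in N2 differentiation medium, exposed 120 h with half-medium refresh at day 3. Viability by alamar blue resazurin fluorescence; 7 concentrations, DMSO max 0.1%.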
# TTR (gene 7276) = experiment: CCTE_GLTED_hTTR_0.5uM: CCTE's human Transthyretin (hTTR) Inhibition Assay, with 0.5uM TTR, Great Lakes Toxicology and Ecology Division (GLTED) Lab (AID 2284320; active = hit-call score of the fitted dose curve at least 0.9, where 1 is the maximum; inactive = score below 0.9)
# Procedure, shortened: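 Cell-free displacement assay in which human TTR at 0.5 uM was incubated with test chemical for 2 h. Displacement of the ANSA probe was read by fluorescence at 380 nm excitation/475 nm emission. Loss of signal was fitted in the positive direction versus DMSO.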
# [7] = VALA_TUBHUV_Agonist_CellCount: Viability Assessment in the VALA Sciences human Umbilical Vein Endothelial Tubule Formation (TUBHUV) Agonism Assay (AID 2284309)
# Procedure, shortened: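 HUVEC co-cultured 1:3 with HDF for 3 days in 10 ng/ml VEGF, then compounds added in VEGF medium for a further 3 days (72 h). Nuclear-stain/CD31 imaging cell count. Positive-direction fit versus 0.1% DMSO vehicle.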
# [8] = VALA_TUBIPS_Antagonist_TubuleLength: VALA Sciences human iPS-derived Endothelial Tubule Formation (TUBIPS) Antagonist Assay (AID 2284313)
# Procedure, shortened: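 Cells grown 3 days with 10 ng/ml VEGF, then exposed to compounds in VEGF medium for another 3 days. After fixation, nuclear stain and CD31 immunofluorescence imaging gave mean total tubule length against 0.1% DMSO; suramin (100 uM) inhibition control.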
structure (smiles),measurement,setting,value
CC(C)(c1ccccc1)c1ccc(O)cc1,outcome,[1],inactive
COc1ccc(O)c(C(C)(C)C)c1,outcome,[2],inactive
Cc1cc(-c2ccc(N)c(C)c2)ccc1N,outcome,[1],inactive
CCCCCCCCCC[N+](C)(C)CCCCCCCCCC,AC50,IYD (gene 389434),63.9 µM (active)
same,AC50,[1],5.89 µM (active)
CCCCCCCCCc1ccc(O)cc1,AC50,IYD (gene 389434),24.1 µM (active)
O=S(=O)(O)C(F)(F)C(F)(F)C(F)(F)C(F)(F)C(F)(F)C(F)(F)F,outcome,[3],inactive
same,outcome,[4],inactive
same,outcome,[5],inactive
same,outcome,[6],inactive
same,outcome,[2],inactive
same,AC50,TTR (gene 7276),455 nM (active) and 190 nM (active)
CC#Cc1cc(C)nc(Nc2ccccc2)n1,outcome,IYD (gene 389434),inactive
NS(=O)(=O)C(F)(F)C(F)(F)C(F)(F)C(F)(F)C(F)(F)C(F)(F)C(F)(F)C(F)(F)F,AC50,IYD (gene 389434),46.1 µM (active)
same,outcome,[2],inactive
same,AC50,TTR (gene 7276),807 nM (active)
CO/C=C(/C(=O)OC)c1ccccc1COc1cccc(C(F)(F)F)n1,outcome,[3],inactive
same,outcome,[4],inactive
same,AC50,[5],9.92 µM (active)
same,AC50,[6],6.8 µM (active)
same,AC50,[2],5.9 µM (active)
Oc1ccc(C(c2ccc(O)cc2)(C(F)(F)F)C(F)(F)F)cc1,AC50,[7],65.5 µM (active)
same,outcome,[8],inactive
CCOP(=S)(OCC)SCSC(C)(C)C,outcome,[3],inactive
same,outcome,[4],inactive
same,outcome,[5],inactive
same,outcome,[6],inactive
same,outcome,[2],inactive
O=S(=O)(O)C(F)(F)C(F)(F)C(F)(F)C(F)(F)F,outcome,[3],inactive
same,outcome,[4],inactive
same,outcome,[5],inactive
same,outcome,[6],inactive
same,outcome,[2],inactive
same,AC50,TTR (gene 7276),788 nM (active)
Clc1ccc(C(c2ccccc2Cl)C(Cl)(Cl)Cl)cc1 (stereo unspecified),outcome,[1],inactive
O=C(O)C(F)(F)C(F)(F)C(F)(F)C(F)(F)C(F)(F)F,AC50,TTR (gene 7276),1460 nM (active)
C=CC(N)=O,outcome,[3],inactive
same,outcome,[4],inactive
same,outcome,[5],inactive
same,outcome,[6],inactive
ClC(Cl)=C(c1ccc(Cl)cc1)c1ccc(Cl)cc1,outcome,[1],inactive
CCC(C)c1cc([N+](=O)[O-])cc([N+](=O)[O-])c1O (stereo unspecified),AC50,[1],29.4 µM (active)
O=C(O)C(F)(F)C(F)(F)C(F)(F)C(F)(F)C(F)(F)C(F)(F)C(F)(F)C(F)(F)F,AC50,IYD (gene 389434),91.2 µM (active)
same,AC50,TTR (gene 7276),435 nM (active)
O=C(O)C(F)(F)C(F)(F)C(F)(F)C(F)(F)C(F)(F)C(F)(F)C(F)(F)C(F)(F)C(F)(F)F,AC50,IYD (gene 389434),95.5 µM (active) and 50.9 µM (active)
same,AC50,TTR (gene 7276),721 nM (active)
